Experimental data as given in PubChem BioAssay (NCATS).
Inconclusive results are not listed. Where a call stands in place of a potency, no number is given. The source made the active and inactive calls. Calls follow the shape of the dose curve; as a rule, active = well fitted inhibition curve with a large enough effect; inconclusive = small, poorly fitted or top-dose-only effect; inactive = flat fitted curve, though single readings scatter.

Test: P-glycoprotein substrates identified in KB-8-5-11 adenocarcinoma cell line, qHTS therapeutic library screen (AID 1346987); also: nearly all actives have a fitted effect of over 65% in size
Settings: KB-8-5-11 (P-gp overexpressing) viability, CellTiter-Glo, 72 h; series mostly up to 44.5 µM
Outline: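 KB-8-5-11: colchicine-selected sub-line of KB-3-1 over-expressing P-gp; assay medium lacked colchicine. 72 h drug exposure at 37 degree C, CellTiter-Glo.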
Potency is read from the fitted curve at half-maximal effect.

SMILES	Potency
CC(O)[C@@H]1NC(=O)[C@H](Cc2ccccc2)NC(=O)[C@H](C(C)O)NC(=O)[C@H](CCCCN)NC(=O)[C@H](Cc2c[nH]c3ccccc23)NC(=O)[C@H](Cc2ccccc2)NC(=O)[C@H](Cc2ccccc2)NC(=O)[C@H](CC(N)=O)NC(=O)[C@H](CCCCN)NC(=O)[C@@H](NC(=O)CNC(=O)[C@H](C)N)CSSC[C@@H](C(=O)O)NC(=O)[C@H](CO)NC1=O (some centres undefined)	inactive
O=C(O)Cc1cc(I)c(Oc2ccc(O)c(I)c2)c(I)c1	inactive
C[C@H](CCC(=O)O)[C@H]1CC[C@H]2[C@@H]3CC[C@@H]4C[C@H](O)CC[C@]4(C)[C@H]3C[C@H](O)[C@]12C	inactive
COc1ccc(C(=O)c2ccc(C)cc2)c(O)c1	inactive
CC(=O)O[C@@H]1CC2CCC1(C)C2(C)C (some centres undefined)	inactive
COc1ccc(C[C@H](C)NC[C@@H](O)c2ccc(O)c(NC=O)c2)cc1	inactive
O=C(O)CC/C=C\CC[C@@H]1[C@@H](N2CCCCC2)[C@@H](O)C[C@@H]1OCc1ccc(-c2ccccc2)cc1	inactive
CC(=O)Oc1cccc(C(=O)O)c1OC(C)=O	inactive
CN[C@@H]1[C@@H](O)[C@@H](O[C@@H]2[C@@H](O)[C@H](OC3OC(CN)=CCC3N)[C@@H](N)C[C@H]2N)OC[C@]1(C)O (some centres undefined)	inactive
NC(=O)OC[C@@H]1[C@H](NC(=O)/C(=N\OCC(=O)O)c2csc(N)n2)C(=O)N1S(=O)(=O)O	inactive
CN(Cc1ccccc1)Cc1ccccc1	inactive
CCOC(=O)c1c[nH]c2cc(OCC(C)C)c(OCC(C)C)cc2c1=O	inactive
C=Cc1c(C)c2cc3nc(cc4[nH]c(cc5nc(cc1[nH]2)C(C)=C5CCC(=O)OC)c(CCC(=O)O)c4C)[C@@]1(C)C3=CC=C(C(=O)OC)[C@H]1C(=O)OC	inactive
COc1cc(S(C)=O)ccc1-c1nc2ncccc2[nH]1 (centres undefined)	inactive
CN[C@@H]1[C@@H](O)[C@@H](O[C@@H]2[C@@H](O)[C@H](O[C@H]3O[C@H](CN)[C@@H](O)[C@H](O)[C@H]3O)[C@@H](N)C[C@H]2NC(=O)C(O)CN)OC[C@]1(C)O (some centres undefined)	inactive
OC[C@H]1O[C@@H]2O[C@H]3[C@H](O)[C@@H](O)[C@@H](O[C@H]4[C@H](O)[C@@H](O)[C@@H](O[C@H]5[C@H](O)[C@@H](O)[C@@H](O[C@H]6[C@H](O)[C@@H](O)[C@@H](O[C@H]7[C@H](O)[C@@H](O)[C@@H](O[C@H]1[C@H](O)[C@H]2O)O[C@@H]7CO)O[C@@H]6CO)O[C@@H]5CO)O[C@@H]4CO)O[C@@H]3CO	inactive
CCN(CC)CCOc1ccccc1OC	inactive
CCCCCCCCCCCCOCCCN	inactive
CC1=CC(=C(c2ccc(N)cc2)c2ccc(N)cc2)C=CC1=N	14.6 µM (active)
NC(=O)[C@@H]1C[C@]2(NC(=O)NC2=O)c2cc(F)ccc2O1	inactive
C[C@H](N)C(=O)N[C@@H](C)P(=O)(O)O	inactive
Cc1cc(-c2ccc(N=Nc3c(S(=O)(=O)O)cc4cc(S(=O)(=O)O)cc(N)c4c3O)c(C)c2)ccc1N=Nc1c(S(=O)(=O)O)cc2cc(S(=O)(=O)O)cc(N)c2c1O	9.2 µM (active)
O=C(O)/C=C/C(=O)Nc1ccc(S(=O)(=O)Nc2nccs2)cc1	inactive
CC(O)[C@H]1CC[C@H]2[C@@H]3CC[C@@H]4C[C@@H](O)CC[C@]4(C)[C@H]3CC[C@]12C (some centres undefined)	6.51 µM (active)
CO[C@H]1C[C@H](O[C@@H]2/C(C)=C/C[C@@H]3C[C@@H](C[C@]4(CC[C@H](C)[C@@H](C5CCCCC5)O4)O3)OC(=O)[C@@H]3C=C(C)/C(=N/O)[C@H]4OC/C(=C\C=C\[C@@H]2C)[C@]43O)O[C@@H](C)[C@@H]1O	inactive
CO[C@@H]1[C@H](OC(=O)/C=C/C=C/C=C/C=C/C(=O)O)CC[C@]2(CO2)[C@H]1[C@@]1(C)O[C@@H]1CC=C(C)C	inactive
O=C1CCC(=O)N1CO	inactive
CN(C)C(=O)CCSC(SCCC(=O)O)c1cccc(/C=C/c2ccc3ccc(Cl)cc3n2)c1 (centres undefined)	inactive
Cc1c(N)nc([C@H](CC(N)=O)NC[C@H](N)C(N)=O)nc1C(=O)N[C@H](C(=O)N[C@H](C)[C@@H](O)[C@H](C)C(=O)N[C@H](C(=O)NCCc1nc(-c2nc(C(=O)NCCCCN=C(N)N)cs2)cs1)[C@@H](C)O)[C@@H](O[C@@H]1O[C@@H](CO)[C@@H](O)[C@H](O)[C@@H]1O[C@H]1O[C@H](CO)[C@@H](O)[C@H](OC(N)=O)[C@@H]1O)c1cnc[nH]1	inactive
